From PubChem BioAssay come the findings set out here.

The nature of experiment [1]: reducers of endogenous Her2 protein level, primary screen, SKBR3 breast tumor cells, AlphaScreen, ATP viability (AID 461;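 active = Her2 level under about 52% in both replicate screens, with viability over 70% of control, limit read from the data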;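 as to Her2 level: lower value means less Her2 protein in the cells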;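 as to viability: percent of carrier control wells set as 100% viability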). The note with it: 18-24 h, measured here: SKBR3 viability, ATP luminescence, at 10 µM.
The target of experiment [2] is Receptor tyrosine-protein kinase erbB-2 (Homo sapiens) (UniProt P04626). The description is as above. The note with it: 18-24 h, at 10 µM, stronger effect = lower value.
Chain of Receptor tyrosine-protein kinase erbB-2 (Homo sapiens) (P04626 whole entry, looked up): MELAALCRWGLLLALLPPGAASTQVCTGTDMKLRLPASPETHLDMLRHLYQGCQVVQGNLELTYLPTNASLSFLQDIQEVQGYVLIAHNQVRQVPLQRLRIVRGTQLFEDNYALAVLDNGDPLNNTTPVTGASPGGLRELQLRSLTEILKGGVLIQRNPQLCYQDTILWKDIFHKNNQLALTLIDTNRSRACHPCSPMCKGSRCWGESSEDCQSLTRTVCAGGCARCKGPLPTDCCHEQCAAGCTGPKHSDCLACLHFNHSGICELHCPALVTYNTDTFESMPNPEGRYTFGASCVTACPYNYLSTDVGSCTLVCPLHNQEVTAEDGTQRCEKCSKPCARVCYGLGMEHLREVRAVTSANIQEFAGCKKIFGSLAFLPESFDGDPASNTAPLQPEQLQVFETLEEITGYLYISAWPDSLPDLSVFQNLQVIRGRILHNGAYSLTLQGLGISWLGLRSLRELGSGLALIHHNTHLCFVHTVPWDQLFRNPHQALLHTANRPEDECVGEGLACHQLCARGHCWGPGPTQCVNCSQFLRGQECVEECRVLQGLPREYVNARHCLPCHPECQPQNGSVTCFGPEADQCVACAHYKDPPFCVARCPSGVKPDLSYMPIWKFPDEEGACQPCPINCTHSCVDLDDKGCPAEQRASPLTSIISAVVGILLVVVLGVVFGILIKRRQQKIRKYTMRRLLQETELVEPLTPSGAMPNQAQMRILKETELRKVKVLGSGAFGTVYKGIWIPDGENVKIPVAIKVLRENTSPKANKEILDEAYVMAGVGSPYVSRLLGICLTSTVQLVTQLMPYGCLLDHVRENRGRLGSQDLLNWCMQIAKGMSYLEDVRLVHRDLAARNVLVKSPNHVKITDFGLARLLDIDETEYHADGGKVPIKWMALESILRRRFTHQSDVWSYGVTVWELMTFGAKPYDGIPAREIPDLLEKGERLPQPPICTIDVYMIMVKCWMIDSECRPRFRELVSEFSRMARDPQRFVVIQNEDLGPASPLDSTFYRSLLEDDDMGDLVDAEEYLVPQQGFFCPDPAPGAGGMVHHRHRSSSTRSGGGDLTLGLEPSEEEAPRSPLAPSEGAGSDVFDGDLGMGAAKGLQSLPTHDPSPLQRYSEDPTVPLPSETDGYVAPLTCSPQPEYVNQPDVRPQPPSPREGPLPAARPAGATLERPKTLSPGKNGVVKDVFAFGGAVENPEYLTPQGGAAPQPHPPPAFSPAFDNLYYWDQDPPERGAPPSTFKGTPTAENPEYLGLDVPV
A short description of experiment [3]: SK-BR-3 cell growth inhibitors, pilot screen, 24 h, human (AID 572;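 active = viability at or below 10% of carrier control in both of two separate runs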;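 also: compound exposure lasted between 18 and 24 h rather than exactly 24 h; 100% = carrier-treated control wells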). The note with it: SK-BR-3 viability, CellTiter-Glo luminescence, at 10 µM, stronger effect = lower value.
Experiment [4] in a line: HUVEC growth inhibition – cell-based, human, primary screen (AID 575;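 active = viability at or below 30% in both replicate assays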;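 also: 100% = median of untreated cell wells with 0.1% DMSO on each plate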). Conditions: HUVEC proliferation, CellTiter-Glo luminescence, 72 h; at 10 µM; stronger effect = lower value.
Experiment [5] can be described thus: growth inhibitors of H69AR lung tumor, primary screen, human, duplicate replicates (AID 580;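 active = viability at or under a set limit in both replicates, limit being median viability minus 3 SD, cut at about 48% in these data, passing the limit was not always enough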;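 also: 100% = mean luminescence of untreated wells and 0% = no signal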). Conditions: H69AR lung tumor cells viability, ATP luminescence, 72 h; at 10 µM; stronger effect = lower value.
Experiment [6] is described as follows: reversal of MRP1-mediated doxorubicin resistance, pilot screen, H69AR cells, doxorubicin co-treatment (AID 601;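 active = viability loss from added drug above about 55%, and viability with drug at most 40%, in both replicates, limit read from the data, passing the limit was not always enough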). The note with it: CellTiter-Glo, 72 h, at 10 µM; for differential viability (reversal): stronger effect = higher value.
Experiment [7] can be described thus: 384-well plate pilot, post-Golgi transport modulator project, inhibition of yeast transport mutant growth (AID 636; in the data active = inhibition above about 31%). The note with it: absorbance 615 nm, about 18 h, stronger effect = higher value.
A short description of experiment [8]: growth suppression of yeast trafficking mutant, preliminary HTS, modulators of trafficking downstream of Golgi apparatus project, 1536-format plate, OD 615 nm (AID 637). The note with it: yeast transport mutant growth, absorbance 615 nm, 18 h; stronger effect = higher value.
Experiment [9] can be described thus: OD615 S. cerevisiae growth inhibition, permissive medium, pilot counter-assay, permissive growth control for S. cerevisiae lifespan shortening project (AID 705;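 active = growth inhibition above 25% in both replicates, a cutoff set 3 SD above the mean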). Conditions: OD615, 24 h, at 10 µM, stronger effect = higher value.
Experiment [10] in a line: Restrictive medium S. cerevisiae growth inhibition, OD615, pilot screen of yeast lifespan reduction project, restrictive growth control (AID 706;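 active = growth inhibition above a set limit, 3 SD over mean compound inhibition, in both replicates, cut at about 43% in these data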;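 also: modified DeaD lifespan yeast strain shifted to restrictive glucose medium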). The note with it: OD615, 48 h, at 10 µM, stronger effect = higher value.
The nature of experiment [11]: viability gain of MRP-1-high H69AR cells under doxorubicin, pilot screen, MRP-1 activator project, CellTiter-Glo, duplicate (AID 807;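 active = viability increase at or above a cutoff of the median across tested compounds plus 3 SD, cut at about 8.5% in these data, passing the limit was not always enough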;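 also: compound pretreatment 18-22 h then 72 h combined with doxorubicin; 0% = doxorubicin alone and 100% = vehicle without doxorubicin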). The note with it: H69AR viability with doxorubicin, CellTiter-Glo luminescence; at 10 µM; stronger effect = higher value.
Experiment [12] can be described thus: growth suppression of beta-catenin knockout HCT116, pilot screen, human colon tumor cells (AID 823;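 active = cell viability at or below a set limit in both duplicate runs, the limit being the all-compound median minus 4 SD, cut at about 23% in these data, passing the limit was not always enough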;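 also: 0% = wells killed by 20 µM Hyamine and 100% = untreated DMSO cell wells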). Conditions: CellTiter-Glo, 60 h, at 10 µM, stronger effect = lower value.
Experiment [13] is described as follows: growth suppression of PTEN-deleted HCT116, pilot screen, cell-based, HCT116 clonal line, CellTiter-Glo (AID 824;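 active = viability at or below 27.92% in each of two runs, the all-compound median minus 4 SD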;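 also: 0% = 20 µM Hyamine control and 100% = vehicle cell control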). The note with it: 60 h, at 10 µM, stronger effect = lower value.
Experiment [14] in a line: inhibitors of the yeast RAM network, pilot screen, dse1pr::URA3 reporter, 5-FOA selection (AID 869;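 active = inhibition over a set limit, the all-compound mean plus 3 SD, in both replicate runs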;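 also: 0% = DMSO wells with no growth and 100% = 10 µM 1-NA-PP1 with full growth; RAM network block rescues cells from 5-FOA so hits raise OD615 growth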). The note with it: S. cerevisiae dse1pr::URA3 5-FOA growth, OD615, 2 d; at 10 µM; stronger effect = higher value; strain carries analog-sensitive mutant Cbk1 kinase.
Experiment [15] is described as follows: RAM signaling pathway blockade in yeast – S. cerevisiae, Pdr1DBD-CYC8 efflux-inhibited sensitized strain, primary screen (AID 1298;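 active = RAM network inhibition above 8.4% in each of two replicates, 3 SD over the compound average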;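 also: 0% = DMSO untreated cells without growth and 100% = 10 µM 1-NA-PP1 full growth; higher means more yeast growth rescued from 5-FOA killing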). The note with it: S. cerevisiae cbk1-as DSE1-URA3 strain, 5-FOA growth OD615, 2 d; at 50 µM; stronger effect = higher value.
Where [16] appears, read: H69AR cells + 2 uM doxorubicin, measured here: viability with 2 uM doxorubicin, stronger effect = lower value.
Setting [17] is: H69AR cells, compound alone cytotoxicity.

Records with an inconclusive call do not appear. Calls of active or inactive are those of the source. Rule as the data show it, unless noted: active = inhibition above about 30%; inactive = the rest.

As for `CCC(C)NC(=O)C1c2cc(OC)c(OC)cc2C(=O)N(C)C1c1ccc(OC)cc1` (configuration not stated), the viability in experiment [1] was 96%; in experiment [3] it was 96% (inactive); in experiment [4], 108% (inactive); in experiment [5], 108% (inactive); in [6] (setting [16]), 97.6%; in [6] (setting [17]), 108%. For the same compound, the viability in experiment [12] is 96% (inactive); in experiment [13], 95.3% (inactive). In addition, in experiment [2], the Her2 level was 90% (inactive). For the same compound, the differential viability (reversal) in [6] (H69AR cells + 2 uM doxorubicin) was 10.2% (inactive). The inhibition is -8.77% (inactive) in [7], -10.2% (inactive) in [8] and 0.92% (inactive) in experiment [14]. Moreover, the growth inhibition is -5.75% (inactive) in [9] and -9.85% (inactive) in experiment [10]. Further, the viability increase in experiment [11] was -1.38% (inactive). The RAM network inhibition in [15] was 0.81% (inactive).

Turning to `Cc1cccnc1-n1c(CCN2C(=O)c3ccccc3C2=O)nc2ccccc2c1=O`, the viability in experiment [1] is 89.5%; in experiment [3], 89.5% (inactive); in experiment [4] it was 89.2% (inactive); in experiment [5], 95.1% (inactive); in experiment [6] (setting [16]) it was 91.1%; in experiment [6] (setting [17]), 95.1%. For the same compound, the viability is 102% (inactive) in experiment [12] and 97.4% (inactive) in [13]. In experiment [2], the Her2 level was 106% (inactive). The differential viability (reversal) in experiment [6] (H69AR cells + 2 uM doxorubicin) is 4.03% (inactive). In addition, the results for the inhibition in experiment [7], in [8] and in experiment [14] were 1.28% (inactive), -10.3% (inactive) and 0.525% (inactive), respectively. For the same compound, the growth inhibition in experiment [9] was 6.29% (inactive); in experiment [10] it was -3.29% (inactive). In addition, in experiment [11], the viability increase was -2.01% (inactive). In addition, the RAM network inhibition in [15] was 3.68% (inactive).

With `CC(C)(C)NC(=O)Cn1c(=O)oc2ccc(Cl)cc21`, the viability in experiment [1] is 96%; in experiment [3], 96% (inactive); in experiment [4] it was 96.5% (inactive); in experiment [5] it was 92.9% (inactive); in [6] (setting [16]), 64.1%; in [6] (setting [17]), 92.9%. For the same compound, the viability is 106% (inactive) in experiment [12] and 100% (inactive) in experiment [13]. In addition, the Her2 level in experiment [2] is 104% (inactive). Besides, the differential viability (reversal) in [6] (H69AR cells + 2 uM doxorubicin) was 28.8% (inactive). In addition, the inhibition in [7] was -2.4% (inactive); in [8] it was 0.83% (inactive); in [14], 0.38% (inactive). Further, the growth inhibition in [9] was 5.54% (inactive); in experiment [10] it was 5.01% (inactive). For the same compound, the viability increase in experiment [11] was -4.63% (inactive). The RAM network inhibition in experiment [15] is 7.56% (inactive).

On to `COc1cccc(C2CC(=O)Nc3c2c(=O)n(C)c(=O)n3C)c1OC` (configuration not stated), for which the viability was 98.5% in [1]; 98.5% (inactive) in [3]; 93.8% (inactive) in experiment [4]; 102% (inactive) in experiment [5]; 87% in experiment [6] (setting [16]); 102% in experiment [6] (setting [17]). Besides, the viability in [12] was 98.9% (inactive); in experiment [13], 95.9% (inactive). For the same compound, the Her2 level in experiment [2] is 101% (inactive). For the same compound, the differential viability (reversal) in experiment [6] (H69AR cells + 2 uM doxorubicin) is 15.2% (inactive). Further, the inhibition was 1.33% (inactive) in experiment [7], -4.75% (inactive) in experiment [8] and 2.06% (inactive) in [14]. Further, the growth inhibition in experiment [9] is -3.2% (inactive); in [10] it was -1.43% (inactive). Moreover, the viability increase in experiment [11] was 0.25% (inactive). Further, the RAM network inhibition in experiment [15] is 7.39% (inactive).

`Cc1cc(C)n2nc(S(=O)(=O)N(C)c3ccccc3)nc2n1`: the viability in experiment [1] was 103%; in experiment [3], 103% (inactive); in experiment [4] it was 88.2% (inactive); in experiment [5], 94.5% (inactive); in experiment [6] (setting [16]) it was 93.9%; in [6] (setting [17]), 94.5%. Further, the viability in experiment [12] is 104% (inactive); in experiment [13], 98.1% (inactive). In addition, in [2], the Her2 level was 102% (inactive). Moreover, the differential viability (reversal) in experiment [6] (H69AR cells + 2 uM doxorubicin) is 0.67% (inactive). The inhibition is -5.6% (inactive) in experiment [7], 4.17% (inactive) in experiment [8] and 3.53% (inactive) in experiment [14]. Also, the values for the growth inhibition in [9] and in experiment [10] were -16.1% (inactive) and -13.7% (inactive), respectively. For the same compound, in [11], the viability increase is -1.5% (inactive). In addition, the RAM network inhibition in experiment [15] was 1.62% (inactive).

Turning to `CC1CCCN(S(=O)(=O)c2coc(C(N)=O)c2)C1` (configuration not stated), the viability in experiment [1] is 87.5%; in [3] it was 87.5% (inactive); in experiment [4] it was 82.6% (inactive); in experiment [5], 94.6% (inactive); in experiment [6] (setting [16]) it was 118%; in [6] (setting [17]) it was 94.6%. Also, the figures for the viability in [12] and in [13] were 108% (inactive) and 99.5% (inactive), respectively. Besides, the Her2 level in experiment [2] is 119% (inactive). Also, the differential viability (reversal) in [6] (H69AR cells + 2 uM doxorubicin) is -23.4% (inactive). Moreover, the inhibition in experiment [7] was -0.51% (inactive); in [8], 1% (inactive); in experiment [14], 1.33% (inactive). For the same compound, the figures for the growth inhibition in [9] and in experiment [10] were -19.2% (inactive) and -4.31% (inactive), respectively. The viability increase in [11] is -0.1% (inactive). Further, the RAM network inhibition in experiment [15] is 2.99% (inactive).
